# PubChem BioAssay AID1309 (The Scripps Research Institute Molecular Screening Center, 2008)
# Hit rate of the full screen: of about 1,200 compounds, about 130 (11%) were called active. Rule as the data show it: active = activation above about 120%; inactive = the rest. Not all results are given here.
# Test: NF-kB reporter activators in human cells, counter-screen for STAT3 activator project (AID 1309);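 also: reporter induced by TNF-alpha stimulation; 100% = median of stimulated DMSO wells and 0% = no signal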
# Settings: NF-kappaB reporter activation, at 5.7 µM, active compounds read high
row,Compound,activation (% of control)
1,C=CCn1c(-c2ccccc2OCC)n[nH]c1=S,115% (inactive)
2,CCOC(=O)c1c(-c2cccc(C)c2)csc1NC(=O)c1c(-c2ccccc2)noc1C,71.3% (inactive)
3,Cc1ccc(C2=NN(C)c3nc4ccccc4n3C2)cc1,112% (inactive)
4,COc1ccc(/C=N/Nc2ncnc3sc4c(c23)CCCC4)cc1O,110% (inactive)
5,C/C(=N\NC(=O)CNc1cccc2ccccc12)c1ccc(Br)s1,103% (inactive)
6,CN1C(=O)/C(=C\c2cc(Br)cs2)c2ccccc21,120% (inactive)
7,Cn1nc(-c2ccc(Cl)cc2)c2cc(C(=O)NCc3ccco3)sc21,104% (inactive)
8,CCCS(=O)(=O)Nc1c(C(=O)O)[nH]c2ccccc12,103% (inactive)
9,COC(=O)c1[nH]c2ccccc2c1NS(=O)(=O)c1ccc(OC)cc1OC,104% (inactive)
10,CCNCc1cc2cc(C)ccc2[nH]c1=O,101% (inactive)
11,CSc1nc2sc3c(c2c(=O)[nH]1)CCc1ccccc1-3,108% (inactive)
12,Oc1cccc2ccc(/C=C/c3ccc(Br)s3)nc12,122% (active)
13,COCCCNc1nc2c(-c3cccc(C(F)(F)F)c3)nnn2c2ccccc12,109% (inactive)
14,COc1nc(N=C(N)N)nc2c(C)cccc12,109% (inactive)
15,CCOc1ccc(C2c3[nH]c4ccccc4c3CCN2Cc2cn(CC)nc2C)cc1 (configuration not stated),111% (inactive)
16,COc1cc(NS(=O)(=O)c2ccc(N/C=C(\C=O)c3nc4cc(Cl)ccc4o3)cc2)nc(OC)n1,104% (inactive)
17,CSc1nc(N(C)NC(=O)c2cccc(C)c2)c2ccccc2n1,159% (active)
18,CCn1c(SCC(=O)N/N=C/C=C/c2ccccc2[N+](=O)[O-])nnc1-c1ccccc1,101% (inactive)
19,C/C(=N\c1nc2ccccc2n1C)c1cc(Cl)ccc1O,99.6% (inactive)
20,Oc1c(C=Nc2cccc3nsnc23)ccc2ccccc12,96.6% (inactive)
21,Fc1ccc2nc(-c3ccccc3)nc(SCc3nnc(-c4ccccc4)o3)c2c1,106% (inactive)
22,O=C(NCc1ccco1)c1cccn2c(=O)c3c4c(sc3nc12)CCCC4,106% (inactive)
23,O=[N+]([O-])c1ccc(N2CCN(S(=O)(=O)c3ccc4ccccc4c3)CC2)cc1NCc1ccco1,105% (inactive)
24,COc1cccc(NC(=S)C(C#N)=C2N(C)c3ccccc3N2C)c1,94.8% (inactive)
25,COC(=O)c1[nH]c2ccccc2c1NC(=O)CN1CCCc2ccccc21,106% (inactive)
26,Cc1csc2ncc(C(=O)N(Cc3ccccc3)c3ccccn3)c(=O)n12,103% (inactive)
27,COc1ccc([N+](=O)[O-])cc1C1NN=C(c2cccc3ccccc23)S1 (configuration not stated),114% (inactive)
